Results taken from PubChem BioAssay AID1159580 (chemical genetic matrix, 2015).
Hit rate of the full screen: of about 5,500 compounds, about 2,000 (36%) were called active. Inconclusive results (about 18%) are left out. Cut-off read from the data, not from the text of the source: active = normalized growth mostly below about 0.91 (no sharp cut-off); inconclusive = no clear call, values can overlap the other calls; inactive = mostly above about 0.92. Some of the results follow.

Assay: chemical genetic growth profiling, strain panel (AID 1159580);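 note: tested at 20 µM; growth read once vehicle control cultures reached saturation at 30 °C; 1 = growth at the plate median or of vehicle wells; lower values mean less growth of the strain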
Conditions: growth OD

Measured: normalized growth

Nc1ccc(S(=O)(=O)Nc2ccccn2)cc1
inactive: S. cerevisiae deletion strains, locus YKL009W, strain mrt4, hits give low values 0.993 | S. cerevisiae deletion strains, locus YKL068W, hits give low values 0.991 | S. cerevisiae deletion strains, locus YKL085W, strain MDH1 (second series), hits give low values 0.982 | S. cerevisiae deletion strains, locus YKL085W, strain MDH1, hits give low values 0.982 | S. cerevisiae deletion strains, locus YKL160W, strain elf1, hits give low values 1.02 | S. cerevisiae deletion strains, locus YKL190W, strain CNB1, hits give low values 1.01 | S. cerevisiae deletion strains, locus YKR001C, strain vps1, hits give low values 0.995 | S. cerevisiae deletion strains, locus YKR026C, strain gcn3, hits give low values 1.02 | S. cerevisiae deletion strains, locus YKR091W, strain srl3, hits give low values 1.01 | S. cerevisiae deletion strains, locus YLL001W, strain dnm1, hits give low values 1.03 | S. cerevisiae deletion strains, locus YLL026W, hits give low values 1.02 | S. cerevisiae deletion strains, locus YLL041C, strain sdh2, hits give low values 1.01 | S. cerevisiae deletion strains, locus YLR027C, strain aat2, hits give low values 1.01 | S. cerevisiae deletion strains, locus YLR039C, strain RIC1, hits give low values 1.03 | S. cerevisiae deletion strains, locus YLR058C, strain SHM2, hits give low values 1.01 | S. cerevisiae deletion strains, locus YLR102C, strain apc9, hits give low values 0.993 | S. cerevisiae deletion strains, locus YLR113W, strain HOG1, hits give low values 0.976 | S. cerevisiae deletion strains, locus YLR221C, strain rsa3, hits give low values 0.993 | S. cerevisiae deletion strains, locus YLR258W, strain gsy2, hits give low values 1 | S. cerevisiae deletion strains, locus YLR262C, strain YPT6 (second series), hits give low values 1.03 | S. cerevisiae deletion strains, locus YLR262C, strain YPT6, hits give low values 1.04 | S. cerevisiae deletion strains, locus YLR268W, strain sec22, hits give low values 0.944 | S. cerevisiae deletion strains, locus YLR320W, strain mms22, hits give low values 0.985 | S. cerevisiae deletion strains, locus YLR330W, strain CHS5, hits give low values 1 | S. cerevisiae deletion strains, locus YLR342W, strain FKS1 (second series), hits give low values 0.985 | S. cerevisiae deletion strains, locus YLR342W, strain FKS1, hits give low values 1.01 | S. cerevisiae deletion strains, locus YLR357W, strain rsc2, hits give low values 0.996 | S. cerevisiae deletion strains, locus YLR370C, strain arc18, hits give low values 1.01 | S. cerevisiae deletion strains, locus YLR371W, strain rom2, hits give low values 0.99 | S. cerevisiae deletion strains, locus YLR384C, strain iki3, hits give low values 1.01 | S. cerevisiae deletion strains, locus YLR418C, strain cdc73, hits give low values 0.985 | S. cerevisiae deletion strains, locus YML016C, strain PPZ1, hits give low values 1.01 | S. cerevisiae deletion strains, locus YML032C, strain rad52, hits give low values 0.97 | S. cerevisiae deletion strains, locus YML120C, strain ndi1, hits give low values 1.01 | S. cerevisiae deletion strains, locus YML124C, strain tub3, hits give low values 1 | S. cerevisiae deletion strains, locus YMR058W, strain fet3, hits give low values 1.03 | S. cerevisiae deletion strains, locus YMR078C, strain ctf18, hits give low values 0.989 | S. cerevisiae deletion strains, locus YMR125W, strain sto1, hits give low values 1.01 | S. cerevisiae deletion strains, locus YMR129W, hits give low values 1.01 | S. cerevisiae deletion strains, locus YMR205C, strain PFK2, hits give low values 1.01 | S. cerevisiae deletion strains, locus YMR223W, strain ubp8, hits give low values 1.01 | S. cerevisiae deletion strains, locus YMR231W, strain pep5, hits give low values 1.01 | S. cerevisiae deletion strains, locus YMR263W, strain SAP30, hits give low values 1.01 | S. cerevisiae deletion strains, locus YMR307W, strain GAS1, hits give low values 1.02 | S. cerevisiae deletion strains, locus YNL067W, strain RPL9B, hits give low values 1.01 | S. cerevisiae deletion strains, locus YNL071W, strain lat1, hits give low values 0.998 | S. cerevisiae deletion strains, locus YNL128W, strain TEP1, hits give low values 1.01 | S. cerevisiae deletion strains, locus YNL153C, strain GIM3, hits give low values 1.01 | S. cerevisiae deletion strains, locus YNL183C, strain NPR1, hits give low values 0.945 | S. cerevisiae deletion strains, locus YNL209W, strain ssb2, hits give low values 1.01 | S. cerevisiae deletion strains, locus YNL233W, strain BNI4, hits give low values 1 | S. cerevisiae deletion strains, locus YNL248C, strain rpa49, hits give low values 0.985 | S. cerevisiae deletion strains, locus YNL250W, strain rad50, hits give low values 0.988 | S. cerevisiae deletion strains, locus YNL271C, strain bni1, hits give low values 0.998 | S. cerevisiae deletion strains, locus YNL298W, strain CLA4, hits give low values 0.988 | S. cerevisiae deletion strains, locus YNL307C, strain MCK1, hits give low values 0.997 | S. cerevisiae deletion strains, locus YNL322C, strain KRE1 (second series), hits give low values 1.01 | S. cerevisiae deletion strains, locus YNL322C, strain KRE1, hits give low values 1 | S. cerevisiae deletion strains, locus YNR049C, strain mso1, hits give low values 1.02 | S. cerevisiae deletion strains, locus YNR052C, strain pop2, hits give low values 0.991 | S. cerevisiae deletion strains, locus YOL006C, strain TOP1, hits give low values 1.05 | S. cerevisiae deletion strains, locus YOL012C, strain htz1 0.921 | S. cerevisiae deletion strains, locus YOL147C, strain pex11, hits give low values 1 | S. cerevisiae deletion strains, locus YOR001W, strain rrp6, hits give low values 1.02 | S. cerevisiae deletion strains, locus YOR061W, strain CKA2, hits give low values 1.01 | S. cerevisiae deletion strains, locus YOR069W, strain VPS5, hits give low values 1.01 | S. cerevisiae deletion strains, locus YOR070C, strain gyp1, hits give low values 1 | S. cerevisiae deletion strains, locus YOR080W, strain dia2, hits give low values 1.02 | S. cerevisiae deletion strains, locus YOR083W, strain WHI5, hits give low values 0.991 | S. cerevisiae deletion strains, locus YOR106W, strain vam3, hits give low values 1.04 | S. cerevisiae deletion strains, locus YOR136W, strain idh2, hits give low values 0.992 | S. cerevisiae deletion strains, locus YOR144C, strain elg1, hits give low values 0.989 | S. cerevisiae deletion strains, locus YOR184W, strain ser1, hits give low values 0.993 | S. cerevisiae deletion strains, locus YOR231W, strain MKK1, hits give low values 0.986 | S. cerevisiae deletion strains, locus YOR265W, strain rbl2, hits give low values 1.01 | S. cerevisiae deletion strains, locus YOR270C, strain vph1, hits give low values 1.01 | S. cerevisiae deletion strains, locus YOR290C, strain snf2, hits give low values 0.997 | S. cerevisiae deletion strains, locus YOR316C, strain cot1, hits give low values 0.994 | S. cerevisiae deletion strains, locus YPL051W, strain arl3, hits give low values 1.01 | S. cerevisiae deletion strains, locus YPL078C, strain atp4, hits give low values 1.02 | S. cerevisiae deletion strains, locus YPL106C, strain sse1, hits give low values 0.975 | S. cerevisiae deletion strains, locus YPL240C, strain hsp82, hits give low values 1.02 | S. cerevisiae deletion strains, locus YPL256C, strain CLN2, hits give low values 0.968 | S. cerevisiae deletion strains, locus YPR119W, strain clb2, hits give low values 0.975 | S. cerevisiae deletion strains, locus YPR141C, strain kar3, hits give low values 0.99 | S. cerevisiae deletion strains, locus YPR163C, strain tif3, hits give low values 0.993 | S. cerevisiae deletion strains, locus YPR167C, strain met16, hits give low values 0.986 | S. cerevisiae deletion strains, strain wtn01, hits give low values 0.998 | S. cerevisiae strains, strain wild type, hits give low values 1.01
